Reference: PubChem BioAssay AID430 (Sanford-Burnham Center for Chemical Genomics, 2006)
In all, about 63,000 compounds went through this assay and about 1,100 (1.7%) were called active. Rule as the data show it: active = cytotoxicity above about 50%; inactive = the rest. The entries come from a sample that favours actives as a whole. Measured potencies and affinities stand elsewhere.

assay: HPDE-C7 pancreatic duct cell viability loss – fluorescence, HTS (AID 430); details: HPDE-C7 pancreatic duct cells viability, at 10 µM, stronger effect = higher value;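 also: cells exposed to compound for 48 hours before viability readout; 0% = vehicle and 100% = reference cytotoxic drug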

Question: With `COc1cccc2cc(C(=O)N3CCC(C)CC3)c(=O)oc12` as the compound, how does the cytotoxicity read?
Answer: 36.9% (inactive)

Question: Which cytotoxicity does the source give for `O=C(OCC#CCSc1nc2ccccc2s1)c1ccco1` here?
Answer: -5.2% (inactive)

Question: For `COc1ccccc1-c1cc(C(=O)Nc2ccc(F)cc2F)no1`, which cytotoxicity is on record?
Answer: -11.9% (inactive)

Question: For `COc1ccccc1-c1nc(-c2cccc(C)c2)no1`, which cytotoxicity is on record?
Answer: 9.9% (inactive)

Question: With `O=S(=O)(c1ccccc1Cl)N1CCCC(c2nc(-c3cccnc3)no2)C1` (stereo not drawn) as the compound, how does the cytotoxicity read?
Answer: 2% (inactive)

Question: Which cytotoxicity does the source give for `OC(Cn1ccnc1)c1ccc(Cl)cc1Cl` (stereo not drawn) here?
Answer: -4.5% (inactive)

Question: For `Cn1c(SCc2ccccc2)nnc1-c1ccncc1`, which cytotoxicity is on record?
Answer: -1.5% (inactive)

Question: With `c1csc(-c2nn[nH]n2)c1` as the compound, how does the cytotoxicity read?
Answer: -3.1% (inactive)

Question: For `CN(C)CC(C(=O)c1ccccc1)c1ccccc1` (stereo not drawn), which cytotoxicity is on record?
Answer: 103% (active)

Question: With `COC(=O)c1[nH]c2cc(OC)ccc2c1NC(=O)CCN1CCN(Cc2ccc3c(c2)OCO3)CC1` as the compound, how does the cytotoxicity read?
Answer: -20.7% (inactive)

Question: For `c1ccc(COc2ccc(Nc3ncnc4nc[nH]c34)cc2)cc1`, which cytotoxicity is on record?
Answer: -3.8% (inactive)

Question: With `CCn1cc(C(=O)N2CCCC2)c(=O)c2cc(S(=O)(=O)N3CCOCC3)ccc21` as the compound, how does the cytotoxicity read?
Answer: -4.3% (inactive)

Question: For `CC(C)CCNC(=O)CN(CCN1CCOCC1)C(=O)Cn1nnc(-c2ccc(F)cc2)n1`, which cytotoxicity is on record?
Answer: 4.5% (inactive)

Question: With `CSc1nc(N)nc(SCC(=O)C23CC4CC(CC(C4)C2)C3)c1C#N` as the compound, how does the cytotoxicity read?
Answer: 74% (active)

Question: With `Fc1ccc(-n2c(-c3ccco3)nc3nc4ccccc4nc32)cc1` as the compound, how does the cytotoxicity read?
Answer: -1.1% (inactive)

Question: With `Cc1ccc2nc(N3CCC(C(=O)O)CC3)nc(-c3ccccc3)c2c1` as the compound, how does the cytotoxicity read?
Answer: -3.3% (inactive)

Question: Which cytotoxicity does the source give for `COc1cc(-c2csc(C)n2)ccc1O` here?
Answer: -29.1% (inactive)

Question: With `CCc1ccc(CCC(=O)Nc2sc3c(c2C#N)CCCC3)o1` as the compound, how does the cytotoxicity read?
Answer: 72% (active)

Question: With `CCOc1ccc(-c2cc(C(=O)N3CCN(C)CC3)c3ccccc3n2)cc1` as the compound, how does the cytotoxicity read?
Answer: -8.5% (inactive)

Question: For `CCn1ncc(C2=NOC(C(=O)NCc3ccccc3)C2)c1C` (stereo not drawn), which cytotoxicity is on record?
Answer: 54.7% (active)

Question: Which cytotoxicity does the source give for `Cc1cc(C(=O)Nc2ccc(S(=O)(=O)N3CCCC3)cc2)cs1` here?
Answer: -11.4% (inactive)

Question: With `O=C(CC1SC(=Nc2ccccc2)N(CCCCO)C1=O)NCc1ccccc1` (stereo not drawn) as the compound, how does the cytotoxicity read?
Answer: -10.8% (inactive)

Question: With `Cc1ccc(C(CC(=O)c2ccco2)SCCO)cc1` (stereo not drawn) as the compound, how does the cytotoxicity read?
Answer: 99.5% (active)

Question: With `COc1ccccc1N1CCN(C(=O)c2ccc(CS(=O)(=O)c3ccccc3OC)o2)CC1` as the compound, how does the cytotoxicity read?
Answer: -8.2% (inactive)

Question: Which cytotoxicity does the source give for `Cc1ccc2c(c1)nnn2C1CCN(CC(=O)Nc2ccccc2N2CCOCC2)CC1` here?
Answer: 11% (inactive)

Question: For `Cc1cc2cc(C(c3nnnn3Cc3ccco3)N3CCc4ccccc4C3)c(=O)[nH]c2cc1C` (stereo not drawn), which cytotoxicity is on record?
Answer: -4.7% (inactive)

Question: Which cytotoxicity does the source give for `N#CC1=C(N)NC(SCc2ccccc2)=C(C#N)C12CCCCC2` here?
Answer: 72.2% (active)

Question: With `COc1cc(C2C(C#N)=C(C)NC3=C2C(=O)CC(C)(C)C3)ccc1O` (stereo not drawn) as the compound, how does the cytotoxicity read?
Answer: -9.2% (inactive)

Question: Which cytotoxicity does the source give for `Cc1ccc(S(=O)(=O)Nc2nc3ccccc3nc2NCc2ccco2)cc1C` here?
Answer: -2.8% (inactive)

Question: Which cytotoxicity does the source give for `O=C(COc1cccc(-n2cnnn2)c1)N1CCOCC1` here?
Answer: 18.5% (inactive)

Question: With `C=CCn1c(SCC(=O)Nc2cccc(C(=O)OC)c2)nnc1C(C)NC(=O)c1cccs1` (stereo not drawn) as the compound, how does the cytotoxicity read?
Answer: -5% (inactive)

Question: For `Cc1ccc(C)c(NC(=O)CCn2nc(C)cc2C)c1`, which cytotoxicity is on record?
Answer: -17.9% (inactive)

Question: Which cytotoxicity does the source give for `CCN1CCCC1CNC(=O)C1CCCN(S(=O)(=O)c2cccc3nsnc23)C1` (stereo not drawn) here?
Answer: 61.7% (active)
